Test results reported in PubChem BioAssay (EPA / NIEHS).
A structure can be active in one record and inactive in another. Active and inactive are the calls of the source. How the source made its calls: active means hit-call score of the fitted dose curve at least 0.9, where 1 is the maximum; inactive means score below 0.9.

What was measured:
Details in all cases: mRNA level, 48 h; actives raise or lower the signal
[1] = read-out: Phosphatase and tensin (PTEN), PTEN (gene 5728); assay: LTEA_HepaRG_PTEN: Life Technologies and Expression Analysis (LTEA) Assay for Phosphatase and tensin (PTEN) using HepaRG (AID 2283523)
Procedure, shortened: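 Read-out: TaqMan qRT-PCR of PTEN transcript, normalized to three housekeeping genes, fitted in both directions against 0.5% DMSO. Differentiated human HepaRG cultures received chemicals for 48 h, eight-point half-log series topping at 100 uM.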

[2] = read-out: solute carrier (SLC22A1), SLC22A1 (gene 6580); assay: LTEA_HepaRG_SLC22A1: Life Technologies and Expression Analysis (LTEA) Assay for solute carrier (SLC22A1) using HepaRG (AID 2283524);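 on AC50: differentiated human HepaRG liver cells in serum-free induction medium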
Procedure, shortened: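 Transcript level of SLC22A1 quantified by qRT-PCR (normalized to three housekeeping genes) after 48 h chemical exposure of HepaRG cells, eight concentrations up to 100 µM, half-log steps, 0.5% DMSO vehicle. Gain or loss relative to DMSO fitted bidirectionally.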

[3] = read-out: Pyruvate Dehydrogenase Kinase 4 (PDK4), PDK4 (gene 5166); assay: LTEA_HepaRG_PDK4: Life Technologies and Expression Analysis (LTEA) Assay for Pyruvate Dehydrogenase Kinase 4 (PDK4) using HepaRG (AID 2283525)
Procedure, shortened: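 Readout is qRT-PCR of PDK4 transcript, normalized to three housekeeping genes, with bidirectional fitting against 0.5% DMSO vehicle. Differentiated HepaRG cells were treated 48 h in serum-free induction medium, duplicate wells, eight-point half-log series topping at 100 uM.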

[4] = read-out: NAD(P)H dehydrogenase [quinone] 1 (NQO1), NQO1 (gene 1728); assay: LTEA_HepaRG_NQO1: Life Technologies and Expression Analysis (LTEA) Assay for NAD(P)H dehydrogenase [quinone] 1 (NQO1) using HepaRG (AID 2283526)
Procedure, shortened: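 qRT-PCR read-out (Fluidigm TaqMan), normalized to three housekeeping genes, after 48 h chemical exposure of HepaRG cells. Concentrations: eight points, top 100 uM, half-log steps, 0.5% DMSO vehicle. Gain or loss of signal fitted relative to DMSO.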

[5] = read-out: Nuclear factor erythroid 2-related factor 2 (Homo sapiens) (UniProt Q16236); assay: LTEA_HepaRG_NFE2L2: Life Technologies and Expression Analysis (LTEA) Assay for Nuclear factor erythroid 2-related factor 2 (NFE2L2) Transcription Factor using HepaRG (AID 2283527)
Procedure, shortened: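 NFE2L2 transcript level was read by qRT-PCR (housekeeping ACTB/GAPDH/POLR2A normalisation) after 48 h chemical treatment of HepaRG in serum-free induction medium. Duplicate 8-point half-log curves, top 100 uM, 0.5% DMSO vehicle; up- or down-regulation fitted against vehicle.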

[6] = read-out: succinate dehydrogenase complex iron sulfur subunit B (SDHB), SDHB (gene 6390); assay: LTEA_HepaRG_SDHB: Life Technologies and Expression Analysis (LTEA) Assay for succinate dehydrogenase complex iron sulfur subunit B (SDHB) using HepaRG (AID 2283528)
Procedure, shortened: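 HepaRG, 48 h exposure, 8-pt half-log series from 100 uM in 0.5% DMSO, duplicates. Readout: SDHB mRNA by Fluidigm qRT-PCR vs housekeeping genes; bidirectional fit relative to DMSO.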

[7] = read-out: Signal transducer and activator of transcription 3 (Homo sapiens) (UniProt P40763); assay: LTEA_HepaRG_STAT3: Life Technologies and Expression Analysis (LTEA) Assay for Signal transducer and activator of transcription (STAT3) using HepaRG (AID 2283529)
Procedure, shortened: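 STAT3 transcript quantified by qRT-PCR against three housekeeping genes (ACTB, GAPDH, POLR2A), fitted both directions relative to DMSO. HepaRG cultures exposed 48 h to eight half-log concentrations, top 100 uM, 0.5% DMSO, serum-free induction medium.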

[8] = read-out: solute carrier (SLCO1B1), SLCO1B1 (gene 10599); assay: LTEA_HepaRG_SLCO1B1: Life Technologies and Expression Analysis (LTEA) Assay for solute carrier (SLCO1B1) using HepaRG (AID 2283530)
Procedure, shortened: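 SLCO1B1 transcript levels were quantified by TaqMan qRT-PCR using three housekeeping genes for normalization. This followed 48 h chemical exposure (100 uM top, half-log, 8 points, 0.5% DMSO) of HepaRG liver cells, with gain or loss fitted relative to DMSO.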

[9] = read-out: sulfotransferase 2A1 (SULT2A1), SULT2A1 (gene 6822); assay: LTEA_HepaRG_SULT2A1: Life Technologies and Expression Analysis (LTEA) Assay for sulfotransferase 2A1 (SULT2A1) using HepaRG (AID 2283531)
Procedure, shortened: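 Expression change of SULT2A1, by qRT-PCR with three housekeeping-gene normalization, was scored bidirectionally versus DMSO. Cells: differentiated HepaRG, dosed in duplicate for 48 h across 8 points, highest 100 µM, half-log dilution, 0.5% DMSO.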

[10] = read-out: Transforming Growth Factor (TGFA), TGFA (gene 7039); assay: LTEA_HepaRG_TGFA: Life Technologies and Expression Analysis (LTEA) Assay for Transforming Growth Factor (TGFA) using HepaRG (AID 2283532)
Procedure, shortened: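 TGFA transcript quantified by qRT-PCR (Fluidigm arrays) against three housekeeping genes, after 48 hours chemical treatment of HepaRG cells. Top concentration 100 uM with half-log dilutions, 8 points, duplicates, 0.5% DMSO.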

Measured: AC50

Sequence of Nuclear factor erythroid 2-related factor 2 (Homo sapiens) (Q16236 whole entry, looked up): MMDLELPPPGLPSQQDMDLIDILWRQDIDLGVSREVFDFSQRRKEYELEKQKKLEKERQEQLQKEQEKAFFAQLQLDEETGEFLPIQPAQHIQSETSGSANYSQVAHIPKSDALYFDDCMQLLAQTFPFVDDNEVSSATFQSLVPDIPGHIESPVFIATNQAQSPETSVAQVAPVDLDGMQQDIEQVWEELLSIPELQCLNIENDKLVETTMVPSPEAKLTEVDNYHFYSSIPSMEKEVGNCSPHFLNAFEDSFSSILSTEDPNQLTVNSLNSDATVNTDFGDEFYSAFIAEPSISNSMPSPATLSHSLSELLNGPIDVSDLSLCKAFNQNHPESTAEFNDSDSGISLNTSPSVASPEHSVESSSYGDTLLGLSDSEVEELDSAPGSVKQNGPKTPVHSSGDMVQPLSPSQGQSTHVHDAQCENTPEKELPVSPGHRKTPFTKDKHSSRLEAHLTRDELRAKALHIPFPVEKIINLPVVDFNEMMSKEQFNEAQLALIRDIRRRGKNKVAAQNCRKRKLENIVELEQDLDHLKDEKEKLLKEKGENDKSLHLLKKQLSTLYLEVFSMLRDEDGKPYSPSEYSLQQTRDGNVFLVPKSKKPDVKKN
Sequence of Signal transducer and activator of transcription 3 (Homo sapiens) (P40763 whole entry, looked up): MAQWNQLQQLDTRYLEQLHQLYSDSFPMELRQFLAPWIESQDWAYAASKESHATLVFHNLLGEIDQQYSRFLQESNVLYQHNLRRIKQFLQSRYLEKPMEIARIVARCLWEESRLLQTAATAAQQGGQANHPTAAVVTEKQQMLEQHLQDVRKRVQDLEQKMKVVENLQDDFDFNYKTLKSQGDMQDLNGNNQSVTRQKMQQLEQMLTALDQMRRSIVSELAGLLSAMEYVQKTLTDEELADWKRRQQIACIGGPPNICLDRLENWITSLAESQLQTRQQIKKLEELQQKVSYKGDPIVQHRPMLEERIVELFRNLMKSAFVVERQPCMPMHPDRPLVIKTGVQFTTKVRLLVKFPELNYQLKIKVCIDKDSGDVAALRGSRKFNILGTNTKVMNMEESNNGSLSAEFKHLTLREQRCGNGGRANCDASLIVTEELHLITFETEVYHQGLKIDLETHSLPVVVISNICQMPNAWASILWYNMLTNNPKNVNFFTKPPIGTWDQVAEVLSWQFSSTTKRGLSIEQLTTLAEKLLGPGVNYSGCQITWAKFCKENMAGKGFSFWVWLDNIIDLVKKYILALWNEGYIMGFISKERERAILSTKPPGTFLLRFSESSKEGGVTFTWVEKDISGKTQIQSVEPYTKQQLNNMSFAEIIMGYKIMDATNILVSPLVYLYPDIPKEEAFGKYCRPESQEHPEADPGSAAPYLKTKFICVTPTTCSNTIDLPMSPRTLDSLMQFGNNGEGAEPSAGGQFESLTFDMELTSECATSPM

NC(=O)O
inactive: all assays above

CC12CC1(C)C(=O)N(c1cc(Cl)cc(Cl)c1)C2=O (centres undefined)
active: [2] 11.2 µM | [3] 16.2 µM
not listed: [9]
inactive: all other assays above

C=C(C)C(=O)[O][Sn]([CH2]CCC)([CH2]CCC)[CH2]CCC
active: [1] 15.8 µM | [2] 2.7 µM | [3] 1.18 µM | [4] 9.2 µM | [5] 61.3 µM | [6] 94.1 µM | [8] 2.57 µM | [9] 76.9 µM | [10] 2.42 µM
inactive: [7]

CC(C)(C)CC(C)(C)c1ccc(O)cc1
inactive: all assays above

CCOP(=S)(OCC)Oc1nc(Cl)c(Cl)cc1Cl
inactive: all assays above

C=CC(=O)OCCCCCC(C)C
inactive: all assays above

Cc1ccccc1N
inactive: all assays above

CC(C)(C)c1cc(O)ccc1O
inactive: all assays above

CC(=O)[O][Hg][c]1ccccc1
active: [1] 69.5 µM | [2] 2.33 µM | [3] 13.1 µM | [4] 12.3 µM | [5] 23.4 µM | [6] 26.2 µM | [7] 17 µM | [9] 17.6 µM | [10] 23 µM
inactive: [8]

C[C@@H]1C[C@@H]([C@H](O)CC2CC(=O)NC(=O)C2)C(=O)[C@@H](C)C1
active: [1] 87.6 µM | [2] 8.29 µM | [3] 31.9 µM | [4] 29.3 µM | [5] 30.3 µM | [6] 50 µM | [7] 15.6 µM | [8] 16.4 µM | [9] 48.9 µM | [10] 31.1 µM

ClC1(Cl)C2(Cl)C3(Cl)C4(Cl)C(Cl)(Cl)C5(Cl)C3(Cl)C1(Cl)C5(Cl)C24Cl (centres undefined)
active: [3] 16.8 µM
inactive: all other assays above

Cn1sc(Cl)cc1=O
inactive: all assays above

C[C@]12CCC(=O)C[C@@H]1CC[C@@H]1[C@@H]2CC[C@]2(C)[C@@H](O)CC[C@@H]12
inactive: all assays above

Oc1cccc2cccnc12
inactive: all assays above

O=C1C2(Cl)C3(Cl)C4(Cl)C(Cl)(Cl)C5(Cl)C3(Cl)C1(Cl)C5(Cl)C24Cl (centres undefined)
inactive: [1] | [4] | [10]
active: [2] 19.3 µM | [3] 92.7 µM | [5] 92.1 µM | [6] 91.6 µM | [7] 93.1 µM | [8] 93.5 µM | [9] 93.5 µM

O=C(O)C(F)(F)C(F)(F)C(F)(F)C(F)(F)C(F)(F)C(F)(F)C(F)(F)C(F)(F)C(F)(F)C(F)(F)F
active: [9] 47.8 µM
not listed: [2]
inactive: all other assays above

O=C(O)C(F)(F)C(F)(F)C(F)(F)C(F)(F)C(F)(F)C(F)(F)F
active: [3] 35.6 µM
inactive: all other assays above

CCC(=O)C(CC(C)N(C)C)(c1ccccc1)c1ccccc1 (centres undefined)
inactive: all assays above

O=c1[nH]c(=O)[nH]c(=O)[nH]1
inactive: all assays above

ClCC(Cl)CCl
not listed: [4]
inactive: all other assays above

CC(C)(OO)c1ccccc1
inactive: all assays above

CCN1CCC2(CC1)COc1cc3c(cc12)N(C(=O)c1ccc(-c2ccc(-c4nnc(C)o4)cc2C)cc1)CC3
active: [1] 22.7 µM | [2] 22.9 µM | [3] 28.4 µM | [6] 24.8 µM | [7] 13.7 µM | [9] 75.3 µM | [10] 83.8 µM
inactive: [4] | [5] | [8]

CCC(C)(C)c1ccc(O)c(C(C)(C)CC)c1
inactive: all assays above

O=C(Nc1ccc2[nH]ccc2c1)c1cc2cc(F)ccc2n1Cc1cccc(F)c1
active: [2] 39.5 µM | [3] 89.3 µM | [5] 47.1 µM | [8] 36.1 µM | [9] 31.8 µM | [10] 29.3 µM
inactive: [1] | [4] | [6] | [7]

O=C(O)C(Cl)(Cl)Cl
inactive: all assays above

CN(C)N=O
inactive: all assays above

CCOP(=S)(OCC)SCSP(=S)(OCC)OCC
active: [3] 20.4 µM
inactive: all other assays above

CCCCCCCCc1ccc(O)cc1
active: [3] 69.3 µM
inactive: all other assays above

CC(C)(c1ccccc1)c1ccc(O)c(C(C)(C)c2ccccc2)c1
active: [2] 65.4 µM | [5] 50 µM | [8] 74.4 µM | [9] 86.3 µM
inactive: all other assays above

O=[N+]([O-])c1ccc(O)c([N+](=O)[O-])c1
inactive: [10]
active: [1] 31.8 µM | [2] 25.2 µM | [3] 11.8 µM | [4] 12.7 µM | [5] 12.7 µM | [6] 13 µM | [7] 12.8 µM | [8] 20.4 µM | [9] 17.7 µM

COc1cc(-c2ccc(N)c(OC)c2)ccc1N
active: [2] 50 µM | [5] 50 µM
inactive: [1] | [2] | [3] | [4] | [5] | [6] | [7] | [8] | [9] | [10]
